# According to PubChem BioAssay (NCI):
# About 79,000 compounds went through this panel and 15% of them were active in at least one assay; those are over-represented in the sample as a whole. Values without a mark were called inactive. Activity calls are given as the source filed them. Cut-off read from the data, not from the text of the source: active = growth inhibition above about 70%; inactive = the rest.
# Key:
# [1] = NCI Yeast Anticancer Drug Screen. Data for the rad50 strain (AID 155);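 note: 0% = growth of vehicle-only cultures of the same strain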; details: S. cerevisiae rad50 strain growth inhibition, hits give high values
# Outline: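 Vehicle-treated cultures provide the reference for the growth inhibition reported for compound-exposed, repair-deficient yeast.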
# [2] = NCI Yeast Anticancer Drug Screen. Data for the mec2-1 strain (AID 157); details: S. cerevisiae mec2-1 strain, hits give high values
# Outline: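 Compounds were applied to mec2-1 yeast cells. Their growth was then compared with that of vehicle-treated cultures to give growth inhibition.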
# [3] = NCI Yeast Anticancer Drug Screen. Data for the sgs1 mgt1 strain (AID 161);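 note: 0% = growth of cultures given vehicle only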; details: S. cerevisiae sgs1 mgt1 strain, hits give high values
# Outline: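 This yeast growth screen uses a strain with defined DNA-repair lesions; compound-treated growth is compared with vehicle-treated growth.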
# [4] = NCI Yeast Anticancer Drug Screen. Data for the cln2 rad14 strain (AID 165);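 note: 0% = growth equal to vehicle treated cultures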; details: S. cerevisiae cln2 rad14 strain, hits give high values
# Outline: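 Strain: cln2 rad14 yeast, altered in cell cycle control and DNA damage repair. Read-out: growth inhibition vs vehicle.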
# [5] = NCI Yeast Anticancer Drug Screen. Data for the bub3 strain (AID 167); details: S. cerevisiae bub3 mutant strain, hits give high values
# Outline: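 Mutant yeast screening strain plus compound; vehicle-treated cultures serve as the 0% inhibition reference.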
# [6] = NCI Yeast Anticancer Drug Screen. Data for the mlh1 rad18 strain (AID 175); details: S. cerevisiae mlh1 rad18 strain growth inhibition, hits give high values
# Outline: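 A repair-deficient yeast strain is exposed to test compound, and growth is scored relative to vehicle-treated controls.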
# [7] = at 5.0 µM (retest, dose inferred, filed as 0.5)
# [8] = at 50.0 µM (retest, dose inferred, filed as 5.0)
Structure (SMILES),"growth inhibition [1, 7]","growth inhibition [1, 8]",growth inhibition ([1]; at 50.0 µM),"growth inhibition [2, 7]","growth inhibition [2, 8]",growth inhibition ([2]; at 50.0 µM),"growth inhibition [3, 7]","growth inhibition [3, 8]",growth inhibition ([3]; at 50.0 µM),"growth inhibition [4, 7]","growth inhibition [4, 8]",growth inhibition ([4]; at 50.0 µM),"growth inhibition [5, 7]","growth inhibition [5, 8]",growth inhibition ([5]; at 50.0 µM),"growth inhibition [6, 7]","growth inhibition [6, 8]",growth inhibition ([6]; at 50.0 µM)
NC(=O)C1(Br)C=[N+](Cc2ccccc2)CCC1 (stereo not given),0%,-2%,29.2%,3%,-3%,11.9%,-3%,-4%,11.8%,-2%,-3%,13.9%,-2%,-6%,-3.4%,2%,1%,24.4%
CN(C)C(=O)c1cc(Cl)cc(-c2ccccc2)c1O,1%,67%,40.5%,1%,74% (active),32.1%,-1%,68%,46.1%,-5%,38%,-6.75%,1%,86% (active),60.2%,1%,93% (active),78.8% (active)
COc1cc(NCCCCCNC2CCCCC2)c2ncccc2c1,2%,64%,83.2% (active),-4%,17%,46.5%,21%,63%,74.1% (active),7%,32%,19.9%,14%,57%,83.6% (active),-18%,27%,74.2% (active)
Clc1ccc(OCC(Cn2ccnc2)c2ccc(Cl)cc2)cc1 (stereo not given),74% (active),91% (active),99.8% (active),55%,80% (active),99.9% (active),70% (active),97% (active),99.8% (active),60%,89% (active),99.5% (active),73% (active),98% (active),99.8% (active),64%,97% (active),99.2% (active)
Cc1cc(SCC(=O)c2ccccc2)cc(C)[o+]1,-4%,82% (active),92% (active),-5%,80% (active),95.6% (active),-7%,44%,56.4%,-6%,1%,17.6%,0%,86% (active),97.9% (active),1%,69%,95.4% (active)
O=C1OC(=O)c2cccc3cccc1c23,51%,99% (active),98.8% (active),35%,99% (active),99.1% (active),19%,99% (active),98.5% (active),23%,99% (active),98.5% (active),58%,99% (active),99.5% (active),57%,99% (active),98.4% (active)
CC(=O)NCC1OC2COC(c3ccccc3)OC2C(NC(=O)c2ccccc2)C1OC(=O)c1ccccc1 (stereo not given),15%,10%,22.4%,15%,10%,11.8%,-11%,-13%,2.3%,6%,-15%,6.7%,8%,5%,7.55%,15%,9%,91.3% (active)
Clc1c(Cl)c(Cl)c(SC2C3CC4C(C3)C42)c(Cl)c1Cl (stereo not given),31%,98% (active),98.3% (active),23%,99% (active),98.8% (active),27%,97% (active),98.8% (active),12%,97% (active),97.9% (active),7%,91% (active),98% (active),21%,97% (active),98.4% (active)
C1C[OH+]CC[OH+]CCNCC[OH+]CC[OH+]CCN1.[Cl-].[Pt+4],34%,34%,86.8% (active),34%,34%,87.4% (active),29%,29%,84.8% (active),29%,29%,87.1% (active),10%,10%,86.2% (active),43%,43%,84.2% (active)
S=c1[nH]nc(SCc2ccc(Cl)c(Cl)c2)c2[nH]cnc12,-4%,-13%,1.45%,-11%,-2%,9.2%,-14%,-14%,21.2%,-10%,-16%,28.8%,-8%,-8%,9.25%,-21%,-16%,5.2%
O=C1C2C3CCC(O3)C2C(=O)N1c1cccc2ccccc12 (stereo not given),-1%,-27%,-1.2%,-5%,-5%,8.15%,-3%,1%,49%,0%,1%,-7.35%,0%,7%,-10.4%,0%,5%,8.3%
COC(=O)c1ccc(CCC2=CC(=O)C=CC2=O)cc1,39%,99% (active),84.3% (active),39%,100% (active),92.8% (active),35%,100% (active),91.2% (active),29%,75% (active),89.3% (active),43%,100% (active),91.3% (active),49%,99% (active),65.8%
COc1ccc2nc3cc(Cl)ccc3c(NCCCCCCNc3c4ccc(Cl)cc4nc4ccc(OC)nc34)c2n1,5%,87% (active),96.9% (active),6%,74% (active),98.2% (active),5%,82% (active),98.2% (active),4%,80% (active),91.5% (active),3%,92% (active),96.8% (active),2%,82% (active),96.5% (active)
O=[N+]([O-])/C(C(Cl)=C(Cl)Cl)=C(/Nc1ccccc1)SCc1ccccc1,32%,100% (active),12.3%,32%,100% (active),26.1%,13%,99% (active),18.9%,21%,97% (active),14.6%,28%,94% (active),43.4%,38%,100% (active),50.6%
CC1CCN(C(=S)NNC(C)c2cc3ccccc3cn2)CC1 (stereo not given),45%,97% (active),82.5% (active),60%,98% (active),75.7% (active),80% (active),97% (active),88.6% (active),82% (active),97% (active),84.9% (active),71% (active),97% (active),85.8% (active),50%,96% (active),86.8% (active)
CCCCCCCCN1C(=O)c2ccccc2S1(=O)=O,-2%,95% (active),22.9%,-4%,96% (active),32.1%,-2%,94% (active),73.8% (active),-17%,95% (active),-27.6%,25%,96% (active),89.2% (active),-2%,95% (active),76.2% (active)
Cn1c(-c2ccc(/C=N/NC(=S)N/N=C/c3ccc(-c4c[n+]5ccsc5n4C)cc3)cc2)c[n+]2ccsc12,72% (active),95% (active),88.6% (active),66%,98% (active),91.2% (active),73% (active),98% (active),91.4% (active),34%,91% (active),86.4% (active),60%,89% (active),90.3% (active),72% (active),97% (active),88% (active)
CC(=NCC(=O)O)c1ccccc1,-12%,-6%,48.5%,-6%,-3%,-20.2%,-8%,-4%,-52.9%,2%,-6%,-4.8%,10%,13%,-22.1%,-4%,1%,-5.7%
O=C(/C(=C\c1ccccc1)c1ccccc1)c1ccc(Br)cc1,7%,-9%,10.2%,3%,4%,-16.2%,4%,5%,24.6%,0%,-8%,47.1%,1%,9%,11.8%,-8%,2%,17.4%
CCCCOCN(CC(CC)CCCC)CC(CC)CCCC (stereo not given),4%,15%,26%,3%,14%,12.8%,1%,29%,73.4% (active),4%,10%,5.3%,1%,20%,18.9%,-4%,37%,52.1%
O=C1CSC(c2ccccc2O)N1c1ccc(-n2c(-c3ccccc3)nc3ccccc3c2=O)cc1 (stereo not given),2%,78% (active),67.3%,-1%,39%,64.4%,5%,50%,72.5% (active),29%,79% (active),78.5% (active),-13%,56%,74.8% (active),0%,81% (active),75.5% (active)
CCCCCCCCCCCCNC(=O)C[n+]1cccc(C(=O)Nc2ccccc2)c1,99% (active),97% (active),98.8% (active),100% (active),99% (active),98.8% (active),99% (active),98% (active),99.5% (active),99% (active),98% (active),98.6% (active),99% (active),98% (active),98.2% (active),99% (active),98% (active),98.2% (active)
CCn1c(C)cc(=O)n1-c1ccc([N+](=O)[O-])cc1,-160%,-148%,51.1%,-45%,-50%,17.4%,-60%,-48%,25.4%,-64%,-69%,24%,-71%,-78%,50.1%,-146%,-110%,68.9%
Cc1c2c(c(C)c3c1OC(C)(C)CC3)OC(C)(C)CC2,-10%,-4%,34.6%,-13%,-7%,77.2% (active),-14%,8%,62.2%,-6%,0%,46.5%,-5%,-5%,11.2%,-13%,-7%,98.2% (active)
BrC1CCCCCC1,2%,10%,51.9%,3%,16%,34.5%,1%,22%,57.4%,6%,14%,27.4%,5%,35%,37%,6%,24%,81.7% (active)
